Screening results as filed in PubChem.
Most compounds without a hit are left out; they make up all but 1.3% or so of the library.
PrP UTR inh: inhibition of PrP 5' UTR reporter expression. cell-based PrP 5' UTR mRNA reporter, plate reader. inhibition, % (test concentration not listed). 340,000 compounds, 0.35% hits. AID 488862, 2010; in the data active = inhibition above about 52%; also: 0 = median of the neutral control wells
3CLpro inhibitor: SARS-CoV 3CLpro protease inhibitors, primary screen, biochemical, quenched FRET. inhibition, % at 6 µM. 290,000 compounds, 0.14% hits. Replicase polyprotein 1ab (Severe acute respiratory syndrome coronavirus), P0C6X7. recombinant SARS-CoV 3CLpro, quenched FRET peptide cleavage. AID 1706, 2009; in the data active = inhibition above about 12%
PrPC surface inh: inhibitors of human cell surface prion protein PrPC, primary screen, cell-based, TR-FRET | inhibition, % at 13.8 µM | Major prion protein (Homo sapiens), P04156 | 370,000 compounds, 0.43% hits | TR-FRET read-out | AID 720596, 2013; in the data active = inhibition above about 24%; also: 0% = median of the test wells and 100% = reference compound wells
CCHF vOTU inh: CCHFV vOTU protease inhibitors, primary screen, biochemical, Pep-AMC substrate, fluorescence; Crimean-Congo hemorrhagic fever virus L polyprotein viral ovarian tumor (vOTU) protease …; inhibition, % at 11.5 µM; AID 651958, 2012; 370,000 compounds, 0.55% hits; in the data active = inhibition above about 30%; also: 0% = vehicle wells with enzyme and 100% = no enzyme wells
PrPC TRFRET cf: confirmation of inhibitors of cell surface human prion protein, confirmation, cell-based, TR-FRET. shares compounds with PrPC surface inh. cell surface PrPC level. inhibition, % at 13.8 µM. 1,500 compounds, 65% hits. AID 743200, 2013; in the data active = inhibition above about 25%
LD9 cytotox: cytotoxicity in LD9 cells, cytotoxicity control for cell surface PrPc inhibitor project, cell-based, luminescence, high throughput; shares compounds with PrPC surface inh; luminescence viability; inhibition, % at 13.8 µM; 1,500 compounds, 29% hits; AID 743201, 2013; in the data active = inhibition above about 9.5%
* marks the source's active call; other numbers are inactive results; . = not tested or not shown.

SMILES | PrP UTR inh | 3CLpro inhibitor | PrPC surface inh | CCHF vOTU inh | PrPC TRFRET cf | LD9 cytotox
CCOc1cc(C2Nc3ccccc3C(=O)N2c2ccccc2)c(Br)cc1OCC(=O)O (stereo unspecified) | -14 | 1 | 93* | -93 | 63* | -4
CCCN(c1ccc(OCC)cc1)S(=O)(=O)c1ccc2c(c1)NC(=O)CO2 | 10 | 2 | 55* | -6 | 56* | -2
CN(Cc1c(C(=O)N/N=C/c2cccc(O)c2)nnn1-c1nonc1N)c1ccccc1 | -20 | 5 | . | . | . | .
COc1ccc(N(C)C(=O)Nc2ccc3nsnc3c2)cc1 | -4 | 0 | -1 | 4 | . | .
CCc1ccc(NC(=O)C2CCCN(S(=O)(=O)c3ccc4c(c3)CCCN4C(C)=O)C2)cc1 (stereo unspecified) | -13 | 0 | 25* | -11 | 37* | 9
CO[C@H]([C@H](C)/C=C/N(C)C=O)[C@@H](C)C(=O)CC[C@H](C)[C@H](O)[C@H](C)[C@H]1OC(=O)/C=C/C(C)=C/C[C@H](O)C[C@@H]2C=CC[C@@H](C[C@H](OC)C(C)(O)[C@@H](OC)C[C@@H](OC)[C@@H]1C)O2 (stereo partly specified) | . | . | 47* | . | 42* | 25*
CC(/C=N/Nc1nnc2c(n1)[nH]c1ccccc12)=C\c1ccco1 | -67 | 0 | . | . | . | .
Cc1cc(-c2ccc(C)c(S(=O)(=O)N3CCN(c4ccc([N+](=O)[O-])cc4)CC3)c2)on1 | -1 | 1 | 5 | -1 | . | .
O=C(CSc1ccc2c(c1)OCCO2)Nc1cccc(S(=O)(=O)N2CCCCC2)c1 | -27 | 2 | 6 | 10 | . | .
CC(=O)Nc1cncc(-c2cccc(C(=O)N(C)C)c2)n1 | . | . | 6 | -9 | . | .
Cc1c(OCC(N)=O)ccc2c(-c3ccccc3)cc(=O)oc12 | -22 | 2 | 27* | 15 | -9 | -3
N#Cc1ccccc1OCCCN1CCC(Cc2ccccc2)CC1 | -19 | 6 | 26* | 0 | 4 | 10*
O=C(CCS(=O)(=O)c1cc2c(cc1Br)CCN2C(=O)C1CC1)N1CCN(c2ccccn2)CC1 | . | . | -2 | 2 | . | .
CCc1ccc(NC(=O)c2nc(S(=O)(=O)Cc3ccccc3)ncc2Cl)cc1 | -20 | 1 | 64* | 14 | 24 | 96*
C=CCC(O)c1c(-c2ccccc2)nn(C)c1Cl (stereo unspecified) | -14 | -2 | 7 | 1 | . | .
CC(=O)Nc1ccc(OCC(O)Cn2c(CO)nc3ccccc32)cc1 (stereo unspecified) | -1 | 2 | 2 | -11 | . | .
C=C1C(=O)[C@]23C[C@H]1CC[C@H]2[C@]1(C)CCC[C@@](C)(C(=O)OC)[C@H]1C[C@@H]3O | . | . | 60* | 8 | 71* | 96*
O=C1C(Cl)=C(N2CCCCC2)C(=O)C(Cl)=C1c1cnc(N2CCCCC2)s1 | 15 | 6 | . | . | . | .
COc1cc(/C=N/Nc2ccccn2)ccc1O | -67 | -2 | -1 | 18 | . | .
Cc1ccc2c(c1N)C(=O)c1ccccc1C2=O | -47 | . | -29 | 20 | . | .
Cc1cc(OCC(C)C)ccc1/C(O)=C1/C(=O)C(=O)N(Cc2cccnc2)C1c1ccncc1 (stereo unspecified) | -9 | 1 | 35* | 10 | 54* | 0
Cc1nc2ccc(S(=O)(=O)NC(C(=O)NCc3cccs3)C(C)C)cc2s1 (stereo unspecified) | -22 | -2 | 5 | -12 | . | .
COc1cccc2c(=O)c(C(=O)NCCc3ccccc3)c[nH]c12 | -41 | . | 25* | -21 | 12 | -4
CC(C)(C)CCNc1nc(-c2ccccn2)nnc1-c1ccccc1 | . | . | 28* | . | 27* | 34*
CC(C)=CCN1CCN(Cc2nc(-c3ccccc3)cs2)CC1CCO (stereo unspecified) | -34 | 2 | -4 | -5 | . | .
SMILES | PrP UTR inh | 3CLpro inhibitor | PrPC surface inh | CCHF vOTU inh | PrPC TRFRET cf | LD9 cytotox
CC(=O)CSc1nc(-c2cccs2)c(C#N)c(=O)[nH]1 | -10 | 0 | 91* | -4 | 99* | -5
C#CCn1cc(/C=N/Nc2nc3ccccc3[nH]2)c2ccccc21 | -35 | 0 | 36* | 8 | 10 | 19*
CC(C)C(=O)NC(c1ccc(Cl)cc1Cl)c1ccc2cccnc2c1O (stereo unspecified) | 46 | -3 | 30* | -4 | 25* | 9.8*
Cc1ccc(C2C(C#N)=C(N)SC(N)=C2C#N)cc1 | -26 | 2 | 91* | 3 | 86* | 1
O=C(NC1CCCCC1)n1c(=O)oc2ccccc21 | -4 | 2 | 4 | -2 | . | .
O=S(=O)(Nc1cccnc1)c1ccc(Br)c2ccccc12 | -16 | 0 | 36* | -13 | 43* | -5
O=C(NCc1cccnc1)C(=O)Nc1nc(C23CC4CC(CC(C4)C2)C3)cs1 | -7 | 1 | 3 | 7 | . | .
CCC(C)NC(=O)CCC(=O)OC1O[C@H]2OC3(C)CC[C@H]4[C@H](C)CCC(C1C)C24OO3 (stereo partly specified) | -21 | 3 | 28* | 6 | 31* | 21*
CC1CCCCC12NC(=O)N(CC(=O)NCCc1ccc(F)cc1)C2=O (stereo unspecified) | -16 | . | -4 | 10 | . | .
Cc1ccc(NC2=NCC(Cc3ccc(Br)cc3)S2)cc1 (stereo unspecified) | -24 | 1 | 13 | 5 | . | .
COc1ccc(/C=C\C(=O)NCc2ccc3c(c2)cc(C)n3C)cc1OC | -14 | -8 | 81* | 5 | 59* | -9
COc1ccc(Nc2oc(COc3ccc(OC)cc3)nc2C#N)cc1 | 21 | 2 | 10 | -1 | . | .
O=C(CSc1nc(Cc2ccccc2)nc2ccccc12)Nc1ccc2c(c1)OCCO2 | -21 | -1 | 31* | -12 | 71* | -9
CCOC(=O)c1ccc(NC(=O)C2CCCN(S(=O)(=O)c3ccc(F)cc3)C2)cc1 (stereo unspecified) | -15 | 2 | 30* | 17 | 18 | 2
O=S(=O)(Nc1ccc(Cc2ccncc2)cc1)c1ccc(Br)cc1 | -37 | -4 | 36* | -6 | 31* | 4
COc1ccc2c(c1)CCC1(C)CC(=O)C(Br)=C21 (stereo unspecified) | . | . | 42* | -162 | 68* | -4
Cc1cc(C(F)(F)F)n(-c2nc(C(=O)NN)cs2)n1 | -15 | 4 | 4 | 13 | . | .
COc1cc(OC)cc(C(=O)N[C@H](C(=O)Nc2ccc(F)cc2F)C(C)C)c1 | -8 | 4 | -3 | 13 | . | .
CCN1CCc2c(sc(NC(=O)c3ccc(S(=O)(=O)N4CCCCCC4)cc3)c2C(=O)NC)C1 | 2 | 0 | 52* | 17 | -24 | -3
CCCn1c(SC2C(=O)CC(C)(C)CC2=O)nc2c1c(=O)n(C)c(=O)n2C | -43 | 1 | 0 | -3 | . | .
CCn1c(SC(C)C(=O)NC2CCCC2)nc2cc(S(N)(=O)=O)ccc21 (stereo unspecified) | 2 | . | -1 | 8 | . | .
CC1Cc2nc(SCC(=O)Nc3nccs3)n(C)c(=O)c2S1 (stereo unspecified) | -22 | -5 | 2 | 2 | . | .
O=C(c1ccc(Cl)c(Cl)c1)c1cc(-c2ccccn2)c(N2CCOCC2)s1 | -8 | 2 | 41* | 0 | 52* | 5
CCCOP(=O)(OCCC)C(Nc1cccc(C(F)(F)F)c1)c1ccc(C)cc1 (stereo unspecified) | -39 | 10 | 7 | 13 | . | .
Cc1cccc(NC(=O)c2cnc3n(c2=O)CCS3)c1 | -63 | 2 | 0 | -8 | . | .
Cc1c(N/N=C(\C#N)C(=O)c2ccc(Cl)cc2)c(=O)n(-c2ccccc2)n1C | 22 | 3 | 34* | 18 | 26* | 25*
